Experimental data as given in PubChem BioAssay (NCATS).
Unmarked numbers belong to inactive results. Records with an inconclusive call do not appear. The source made the active and inactive calls. Unless noted, calls come from the whole dose curve; as a rule, active = well fitted curve in either direction with a large enough effect (not every such curve was filed as active); inconclusive = small, poorly fitted or top-dose-only effect, or another doubt; inactive = flat fitted curve, though single readings scatter.

Columns and labels:
[1] = AP1 Signaling Pathway (AID 357); settings: ME-180 AP-1-bla reporter, EGF-induced, beta-lactamase ratio, 5 h; at 17.2 µM (top of the series) unless noted; note: % is set by controls: 0 for no effect and ±100 for the full control effect
How it was run: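 AP-1-bla ME-180 cells with beta-lactamase reporter under AP-1 response element, stimulated with EC50 EGF; compounds titrated, 5 hours at 37 degrees Celsius. CCF4 read at 460/530 nm ratio; positive and negative modulators judged by AC50.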

[2] = NFAT Signaling Pathway (AID 444); settings: Jurkat NFAT-bla M1, carbachol, beta-lactamase ratio, 5 h; at 17.2 µM (top of the series) unless noted;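 note: carbachol stimulus at about its EC50 of 1 µM final; % is set by controls: 0 for no effect and ±100 for the full control effect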
How it was run: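 Jurkat cells with NFAT-driven β-lactamase reporter and co-expressed M1 receptor, stimulated with carbachol (final 1 uM, ~EC50), compound titration, 5 h at 37 °C. CCF4 loaded 1 h at RT; 460/530 nm ratio gave %activity and AC50.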

[3] = Stat Signaling Pathway (AID 446); settings: ME-180 (cervical carcinoma) SIE beta-lactamase reporter, IL-6 stimulated, 5 h; at 17.2 µM (top of the series) unless noted;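 note: ME-180 cervical cancer cells given 40 pM IL-6 alongside compound; SIE-controlled beta-lactamase reporter measured as 460/530 nm FRET emission ratio; % is set by controls: 0 for no effect and ±100 for the full control effect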
How it was run: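 Overnight-plated ME-180 cells bearing a STAT Inducible Element beta-lactamase reporter; 5 h co-exposure to compound and 40 pM IL-6; values normalized to 300 pM IL-6 and 125 nM JAK inhibitor controls.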

[4] = target: Glucocorticoid receptor (Homo sapiens) (UniProt P04150); experiment: GR-GFP Redistribution (AID 450;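 active = compounds whose dose series gives a full or clear partial fitted curve of increased nuclear translocation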; note: potency is the fitted concentration of half-maximal effect)
Sequence of Glucocorticoid receptor (Homo sapiens) (P04150 whole entry, looked up): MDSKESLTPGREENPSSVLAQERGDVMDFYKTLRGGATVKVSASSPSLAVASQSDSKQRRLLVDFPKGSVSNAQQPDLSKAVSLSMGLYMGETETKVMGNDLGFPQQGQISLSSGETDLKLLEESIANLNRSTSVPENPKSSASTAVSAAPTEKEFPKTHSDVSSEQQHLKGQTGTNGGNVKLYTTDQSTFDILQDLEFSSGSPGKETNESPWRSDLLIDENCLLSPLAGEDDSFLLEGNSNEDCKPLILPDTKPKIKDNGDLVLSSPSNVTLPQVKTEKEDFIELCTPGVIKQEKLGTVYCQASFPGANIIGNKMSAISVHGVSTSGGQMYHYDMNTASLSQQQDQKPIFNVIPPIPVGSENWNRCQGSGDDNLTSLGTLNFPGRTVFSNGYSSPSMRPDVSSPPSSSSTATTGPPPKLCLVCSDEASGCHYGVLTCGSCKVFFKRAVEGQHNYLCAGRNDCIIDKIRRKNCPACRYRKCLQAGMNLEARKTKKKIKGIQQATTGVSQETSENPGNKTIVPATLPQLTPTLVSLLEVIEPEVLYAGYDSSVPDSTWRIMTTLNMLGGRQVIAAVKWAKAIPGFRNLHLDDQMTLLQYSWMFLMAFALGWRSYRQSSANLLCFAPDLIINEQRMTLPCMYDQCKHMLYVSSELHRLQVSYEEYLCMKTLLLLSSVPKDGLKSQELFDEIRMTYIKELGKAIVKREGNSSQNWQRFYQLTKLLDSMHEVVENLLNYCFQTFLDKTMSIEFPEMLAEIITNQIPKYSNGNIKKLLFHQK

## N#CC1=C(N)N2C(=C(C#N)C1c1ccccc1)Sc1ccccc12 (stereo not given)
[1]
  activity change, negative = inhibition: 17.5%
[2]
  activity change, negative = inhibition: -26.8%
[3]
  activity, negative = inhibition: 3.71%
[4]
  Potency: > 20.6 µM

## CCN(CC)CCN1C(=O)c2ccccc2NC1c1cc(OC)c(OC)c(OC)c1 (stereo not given)
[1]
  activity change, negative = inhibition: 8.96%
[2]
  activity change, negative = inhibition: 5.73%
[3]
  activity, negative = inhibition: 10.5%
[4]
  Potency: > 20.6 µM

## Nc1ccc2c3c(cccc13)CC2
[1]
  activity change, negative = inhibition: 0.829%
[2]
  activity change, negative = inhibition: 11.5%
[3]
  activity, negative = inhibition: 7.79%
[4]
  Potency: 3.98 µM (active)

## CCCCOc1ccc(C(=O)NCC(=O)NCC(=O)OCC)cc1
[1]
  activity change, negative = inhibition: -0.159%
[2]
  activity change, negative = inhibition: -7.6%
[3]
  activity, negative = inhibition: -5.03%
[4]
  Potency: > 20.6 µM

## O/N=C1\CCc2cc(Cl)ccc21
[1]
  activity change, negative = inhibition: -7.29%
[2]
  activity change, negative = inhibition: -1.82%
[3]
  activity, negative = inhibition: 6.47%
[4]
  Potency: > 20.6 µM

## CC(C(=O)N1CCOCC1)N1C(=O)c2ccccc2C1=O (stereo not given)
[1]
  activity change, negative = inhibition: 14.2%
[2]
  activity change, negative = inhibition: -4.66%
[3]
  activity, negative = inhibition: 10.1%
[4]
  Potency: > 20.6 µM

## Clc1ccc2[nH]c3c(NCCCN4CCOCC4)ncnc3c2c1
[1]
  activity change, negative = inhibition: 17%
[2]
  activity change, negative = inhibition: -2.05%
[3]
  activity, negative = inhibition: -2.1%
[4]
  Potency: > 20.6 µM

## CCN=C1SC(C(=O)Nc2ccc(Cl)c(Cl)c2)CC(=O)N1CC (stereo not given)
[1]
  activity change, negative = inhibition: -19.4%
[2]
  activity change, negative = inhibition: 10.1%
[3]
  activity, negative = inhibition: 4.81%
[4]
  Potency: > 20.6 µM

## CCOC(=O)C(NC=O)(NC(C)(C)C)C(=O)OCC
[1]
  activity change, negative = inhibition: -2.44%
[2]
  activity change, negative = inhibition: 4.66%
[3]
  activity, negative = inhibition: 24.2%
[4]
  Potency: > 20.6 µM

## Cc1ccc(N2CN=c3s/c(=C\c4cccnc4)c(=O)n3C2)cc1
[1]
  activity change, negative = inhibition: -7.29%
[2]
  activity change, negative = inhibition: -22.3%
[3]
  activity, negative = inhibition: -5.47%
[4]
  Potency: > 20.6 µM

## CCSc1nnc(N(CCC#N)CCC#N)s1
[1]
  activity change, negative = inhibition: 8.14%
[2]
  activity change, negative = inhibition: -7.48%
[3]
  activity, negative = inhibition: -1.67%
[4]
  Potency: > 20.6 µM

## COc1cccc(-c2nn3c(-c4ccco4)nnc3s2)c1
[1]
  activity change, negative = inhibition: -16%
[2]
  activity change, negative = inhibition: 2.73%
[3]
  activity, negative = inhibition: 6.95%
[4]
  Potency: > 20.6 µM

## Cc1cc(=O)n(CCC(=O)O)c2ccccc12
[1]
  activity change, negative = inhibition: 4.89%
[2]
  activity change, negative = inhibition: 1.73%
[3]
  activity, negative = inhibition: 3.32%
[4]
  Potency: > 20.6 µM

## CCOC(=O)c1c(C)n(C)c2ccc(OC)c(NC(=O)CCN3CCSCC3)c12
[1]
  activity change, negative = inhibition: 2.45%
[2]
  activity change, negative = inhibition: 4.14%
[3]
  activity, negative = inhibition: 7.06%
[4]
  Potency: > 20.6 µM

## COC(=O)C1=C(C)N=C2SC(C)C(=O)N2C1c1cccs1 (stereo not given)
[1]
  activity change, negative = inhibition: -11.1%
[2]
  activity change, negative = inhibition: -9.72%
[3]
  activity, negative = inhibition: -9.23%
[4]
  Potency: > 20.6 µM

## COCC(C)Nc1ncnc2c1cnn2-c1ccc(Cl)cc1 (stereo not given)
[1]
  activity change, negative = inhibition: -23.7%
[2]
  activity change, negative = inhibition: -6.38%
[3]
  activity, negative = inhibition: -3.72%
[4]
  Potency: > 20.6 µM

## O=S(CCc1ccncc1)Cc1ccccc1 (stereo not given)
[1]
  activity change, negative = inhibition: 9.28%
[2]
  activity change, negative = inhibition: 26%
[3]
  activity, negative = inhibition: 2.34%
[4]
  Potency: > 20.6 µM

## Cc1ccc(CC2CC(=O)N(c3ccc4c(c3)OCCO4)C2=O)cc1 (stereo not given)
[1]
  activity change, negative = inhibition: -5.59%
[2]
  activity change, negative = inhibition: 4.5%
[3]
  activity, negative = inhibition: 0.576%
[4]
  Potency: > 20.6 µM

## Cc1cc(OCC(=O)Nn2cnnc2)ccc1Br
[1]
  activity change, negative = inhibition: 11.6%
[2]
  activity change, negative = inhibition: -7.1%
[3]
  activity, negative = inhibition: 4.67%
[4]
  Potency: > 20.6 µM

## COc1ccccc1NC(=O)CSc1nnc(-c2ccc(NC(C)=O)cc2)n1C
[1]
  activity change, negative = inhibition: -3.49%
[2]
  activity change, negative = inhibition: -2.99%
[3]
  activity, negative = inhibition: -0.879%
[4]
  Potency: > 20.6 µM

## NS(=O)(=O)c1ccc(-c2ccc(C=NC3CCS(=O)(=O)C3)o2)cc1 (stereo not given)
[1]
  activity change, negative = inhibition: 19.2%
[2]
  activity change, negative = inhibition: -3.68%
[3]
  activity, negative = inhibition: -5.15%
[4]
  Potency: > 20.6 µM

## COc1ccc(CCNc2nc3c(c(=O)n(C)c(=O)n3C)n2C)cc1OC
[1]
  activity change, negative = inhibition: -2.56%
[2]
  activity change, negative = inhibition: 3.63%
[3]
  activity, negative = inhibition: -0.466%
[4]
  Potency: > 20.6 µM

## Cc1ccc2c(=O)c(CN(C)C3CCN(C)CC3)c(C)[nH]c2c1C
[1]
  activity change, negative = inhibition: 0.184%
[2]
  activity change, negative = inhibition: -6.29%
[3]
  activity, negative = inhibition: 5.33%
[4]
  Potency: > 20.6 µM

## c1cncc(-c2nnc3sc(-c4ccco4)nn23)c1
[1]
  activity change, negative = inhibition: -2.13%
[2]
  activity change, negative = inhibition: 4.1%
[3]
  activity, negative = inhibition: -6.03%
[4]
  Potency: > 20.6 µM

## Cc1cccn2c(=O)c3cc(C(=O)NCc4cccnc4)c(=N)n(C)c3nc12
[1]
  activity change, negative = inhibition: 0.507%
[2]
  activity change, negative = inhibition: 5.48%
[3]
  activity, negative = inhibition: 10%
[4]
  Potency: > 20.6 µM
